# Reference: PubChem BioAssay (NCATS)
# A number with no mark means an inactive call. The call rests on the fitted dose curve; in most records, active means well fitted inhibition curve with a large enough effect; inconclusive means small, poorly fitted or top-dose-only effect; inactive means flat fitted curve, though single readings scatter.
# System: Nanoluciferase (engineered Oplophorus gracilirostris luciferase)
# Experiment: Primary Nanoluciferase (NLuc) qHTS assay for identification of artifact compounds. (AID 1845222);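 further: NLuc secreted into diluted conditioned medium of S16 cells; 0% = DMSO and -100% = no enzyme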
# Conditions: NLuc-conditioned medium, Nano-Glo luminescence, 5 min; series mostly up to 54.1 µM; activity, negative = inhibition: at the top concentration
# Procedure, shortened: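 NLuc from S16 cell medium (1:55) plus test compounds, 15 min, room temperature. Luminescence after Nano-Glo (1:100) addition, 5 min.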
row,Compound,"activity, negative = inhibition"
1,COC(=O)C1=CO[C@@H](O[C@@H]2O[C@H](CO)[C@@H](O)[C@H](O)[C@H]2O)[C@@H]2[C@@H](C)[C@@H](OC(=O)/C=C/c3ccccc3)[C@@H](O)[C@H]12,3.06% [at 25.7 µM]
2,C[C@@H]1O[C@@H](O[C@H]2[C@H](O[C@H]3[C@H](O[C@H]4CC[C@@]5(C)C(CC[C@]6(C)C5CC=C5[C@@H]7CC(C)(C)CC(=O)[C@]7(C)CC[C@]56C)[C@@]4(C)CO)O[C@H](C(=O)O)[C@@H](O)[C@@H]3O)O[C@H](CO)[C@H](O)[C@@H]2O)[C@H](O)[C@H](O)[C@H]1O (some centres undefined),-0.78% [at 11.6 µM]
3,CC1(C)OC(=O)CC(O)C2(C)C1CC(=O)C1(C)C2C(O)CC2(C)C(c3ccoc3)OC(=O)C3OC321 (centres undefined),0.461% [at 25.7 µM]
4,C=C1CCC2C(C)(C)CC(=O)CC2(C)C1CCC(C)CCO (centres undefined),-6.45%
5,COc1cccc(OC)c1-c1nc(C(=O)N[C@@H](CC(C)C)C(=O)O)cn1-c1ccnc2cc(Cl)ccc12,2.18%
6,C=C(COC(=O)CC(C)C)C1Cc2cc(C(C)=O)ccc2O1 (centres undefined),-8.16%
7,C[C@@H]1C[C@@H](O)[C@@]2(CO)C(CO)=CCC[C@@H]2[C@@]12C[C@@H](c1ccoc1)OC2=O,1.98%
8,COc1cc(C)c(C(=O)NC2C(C)OC(OC3CCC(C)C4C3C=C(C)C3/C(C)=C\CC/C(C)=C/C5(C)C=C(C(=O)O)C(C)CC56OC(=O)/C(=C(\O)C34C)C6=O)C(O)C2(C)O)c(O)c1 (centres undefined),4.93% [at 11.6 µM]
9,CCCCCOC(=O)Nc1nc(=O)n(C2O[C@H](C)[C@@H](O)[C@H]2O)cc1F (some centres undefined),3.25%
